Results on 25 compounds are retold here after PubChem BioAssay.

SMILES strings stand for the structures.

The target of this test is Dickkopf-related protein 1 (Homo sapiens) (UniProt O94907). In words: small molecules binding DKK1 protein – biochemical, small-molecule microarray, 635 nm fluorescence scan, primary screen (AID 1106).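 Note: score merges emission near 667 nm with signal to noise over three replicate slides.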 Particulars: higher = more signal.
Sequence of Dickkopf-related protein 1 (Homo sapiens) (O94907 whole entry, looked up): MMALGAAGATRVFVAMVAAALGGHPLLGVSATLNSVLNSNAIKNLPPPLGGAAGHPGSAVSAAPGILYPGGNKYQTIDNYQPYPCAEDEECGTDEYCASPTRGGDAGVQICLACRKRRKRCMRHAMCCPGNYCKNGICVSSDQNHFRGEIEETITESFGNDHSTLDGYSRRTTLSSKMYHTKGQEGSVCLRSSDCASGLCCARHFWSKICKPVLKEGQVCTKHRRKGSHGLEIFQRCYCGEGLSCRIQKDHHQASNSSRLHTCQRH
The compound `C[N+](C)(C)CCCC[C@@H]1NC(=O)[C@H]2C[C@@H](C(=O)NCCCCCCN)[C@@H](c3cccc(OCCO)c3)N2C1=O` registered a composite z-score of 1.27.

`COC(=O)C(CC#Cc1ccc2c(c1)[C@]1(C(=O)N2)[C@H](c2ccc(O)cc2)N2[C@H](c3ccccc3)[C@H](c3ccccc3)OC(=O)[C@H]2[C@@H]1C(N)=O)C(=O)OC` showed a composite z-score of -0.841.

`CN(C)C(=O)[C@@]1(CCC(=O)OC(C)(C)C)N=C(c2ccc(OCCCO)cc2)O[C@H]1c1ccccc1N=[N+]=[N-]` displayed a composite z-score of 0.648.

`CCOC(=O)C[C@H]1[C@H](OC(=O)Cc2ccc3c(c2)OCO3)[C@@H](NC(=O)c2ccccc2)c2cc(OCCCO)ccc2N1C(=O)c1ccc2ccccc2n1` returned a composite z-score of 0.328.

For `O=[N+]([O-])c1ccc(C[n+]2ccc(-c3ccc(CO)cc3)cc2)o1`, the composite z-score was 0.253.

For the compound `NC(=O)[C@H]1[C@@H]2C(=O)O[C@@H](c3ccccc3)[C@@H](c3ccccc3)N2[C@@H](c2ccc(O)cc2)[C@]12C(=O)Nc1ccc(C#CC3(O)CCCCCC3)cc12`, the composite z-score is 0.573.

Regarding `CN(C)C(=O)[C@@]1(Cc2ccccc2N=[N+]=[N-])N=C(c2ccc(OCCCO)cc2)O[C@H]1c1ccccc1N=[N+]=[N-]`, the composite z-score is 0.0393.

As to `NC(=O)NCC#Cc1ccc2c(c1)[C@]1(C(=O)N2)[C@H](c2ccc(O)cc2)N2[C@H](c3ccccc3)[C@H](c3ccccc3)OC(=O)[C@H]2[C@@H]1C(N)=O`, the composite z-score was -0.343.

Consider `NC(=O)NCC#Cc1ccc2c(c1)[C@]1(C(=O)N2)[C@H](c2ccc(OCCO)cc2)N2[C@H](c3ccccc3)[C@H](c3ccccc3)OC(=O)[C@H]2[C@@H]1C(=O)N1CCN(c2ncccn2)CC1`, for which the composite z-score is 0.209.

The compound `O=C1N(Cc2ccccc2)c2ccccc2[C@H]2OC(c3ccc(OCCCO)cc3)=N[C@@]12CCS(=O)(=O)c1ccccc1` displayed a composite z-score of 0.379.

On to `COCC(=C=CC[C@@H](O)c1ccccc1OCCO)C[C@@H](O)c1ccccn1`, for which the composite z-score amounted to 0.0514.

Consider `COc1ccc(C#Cc2ccc3c(c2)[C@]2(C(=O)N3)[C@H](c3ccc(OCCO)cc3)N3[C@H](c4ccccc4)[C@H](c4ccccc4)OC(=O)[C@H]3[C@@H]2C(=O)N2CCN(c3ncccn3)CC2)cc1`, for which the composite z-score worked out at 0.0015.

`COc1ccc(C(=O)Nc2ccc3c(c2)[C@]2(O[C@@H](CCO)[C@H]([Si](C)(C)c4ccc(OC)cc4)[C@H]2C)C(=O)N3Cc2ccccc2)cc1` had a composite z-score of 0.359.

For `CC(C)C[C@@H]1NC(=O)[C@@]23C(=O)N[C@@H](Cc4ccccc4)C2[C@H](C)[C@@]2(C)O[C@H]2C3/C=C/C/C=C\CNC(=O)[C@@H]2CCCN2C1=O` (stereo not given in full), the composite z-score is 0.534.

In turn, `Cc1cc(C)c(C(O)C2C=CC3C(=O)N(c4ccccc4)C(=O)C3N2Nc2ccc([N+](=O)[O-])cc2)c(C)c1` (stereo not given) had a composite z-score of 0.275.

On to `CC[C@@H]1[C@@H]2C3C(=O)N(CC)C(=O)C3CC(=O)[C@@H]2[C@H](c2ccc(C)cc2)N1S(=O)(=O)c1ccc(C)cc1` (stereo not given in full), for which the composite z-score was found to be 0.238.

Compound `C=CCNC(=O)[C@@H]1[C@H]2C(=O)O[C@H](c3ccccc3)[C@H](c3ccccc3)N2[C@H](c2ccc(O)cc2)[C@@]12C(=O)Nc1ccc(C#CCCO)cc12` displayed a composite z-score of 0.0119.

In turn, `O=C1NC(=O)C2C1C=CC(C(O)c1ccc(-c3ccccc3)s1)N2Nc1ccccn1` (stereo not given) displayed a composite z-score of 0.664.

As to `OCCCC1=CC(c2cccs2)N(Cc2cccc(OC(F)(F)F)c2)CC1` (stereo not given), the composite z-score was -0.015.

Take `O=C1OCC=C[C@H]2OC34C=CCN(CCN5CCOCC5)C(=O)[C@H]3N(CCCCCO)C(=O)[C@@H]4[C@@H]12` (stereo not given in full): the composite z-score was -0.24.

Compound `CCCN1C(=O)[C@@]2(Cc3ccccc3)N=C(c3ccc(OCCCO)cc3)O[C@H]2c2ccccc21` returned a composite z-score of -0.234.

In the case of `C[N+](C)(C)CCCC[C@@H]1NC(=O)[C@@H]2C[C@H](C(=O)O)[C@H](c3cccc(OCCO)c3)N2C1=O`, the composite z-score worked out at 0.503.

As for `C/C=C/[C@@H](CCn1cc([C@H](O)c2ccccc2)nn1)[Si](C)(C)c1ccc(OC)cc1`, the composite z-score was -0.0219.

`CCN(CC)c1ccc(N2CC=CC34O[C@@H]5/C=C\CCCOC(=O)C5[C@H]3C(=O)N(CCCCCCO)[C@@H]4C2=O)cc1` (stereo not given in full) returned a composite z-score of -1.82.

For `COC(=O)[C@@]1(Cc2ccc(OC)cc2)[C@H]2c3cc(C(=O)N4CCCC4)n(CCF)c3C[C@H]2CN1C(=O)c1ccccc1`, the composite z-score was -0.226.
